# Biological target: Smad nuclear-interacting protein 1 (UniProt Q8TAD8)
# Assay: mass-spectrometry hit list; affinity purification or IP with mass spectrometry
substance,measurement,value
"DNA-directed RNA polymerase II subunit RPB1, P24928",listed as a hit,yes

# — publication PMC5998130
